In PubChem BioAssay:
For some assays here: Measured potencies and affinities stand elsewhere. Activity calls are given as the source filed them.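 The calls were made as follows, unless noted: active = thallium flux through the channel raised or lowered by more than 3 SD from vehicle-only wells, actives on both sides; inactive = the rest.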

Assays:
[1] = antimalarial activity against Dd2 strain (AID 2302;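 active = growth inhibition above 50% at the single 2 µM test dose, taken to imply half-maximal potency below 2 µM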;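 also: 0% = DMSO untreated growth and 100% = chloroquine plus artemisinin killed control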); settings: P. falciparum Dd2 in RBCs, LDH growth readout, 72 h; at 2 µM; active compounds read high
[2] = human hepatoma cell viability loss – ATP luminescence, cytotoxicity control for P. falciparum antimalarial project, primary screen (AID 2303;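 active = inhibition above 50%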;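 also: 0% = DMSO wells and 100% = digitonin-killed cells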); settings: HepG2 viability, 24-48 h, at 10 µM, active compounds read high
[3] = target: L-lactate dehydrogenase (Plasmodium falciparum (isolate CDC / Honduras)) (UniProt Q27743); assay: PfLDH activity inhibition – cell lysate, 3D7 strain, counter-screen for P. falciparum growth inhibition project (AID 2304; call rule not given here;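 also: 0% = vehicle and 100% = reference inhibitor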); settings: P. falciparum 3D7 crude extract, LDH APAD/NBT absorbance; at 2 µM; active compounds read high
[4] = inhibition of 3D7 malaria parasite growth – strain 3D7 (AID 2306; call rule not given here;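 also: 0% = DMSO wells and 100% = chloroquine plus artemisinin control wells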); settings: P. falciparum 3D7 erythrocytic growth, LDH absorbance, 72 h; at 2 µM; active compounds read high
[5] = target: Plasmodium falciparum protein kinase 6 (PK6, PF3D7_1337100) (UniProt Q8IDW1); assay: PfPK6 kinase inhibitors, biochemical, TCAMS library (AID 1159586; call rule not given here); settings: recombinant PfPK6, Kinase-Glo ATP depletion luminescence
[6] = target: Calcium-dependent protein kinase 4 (Plasmodium falciparum (isolate 3D7)) (UniProt Q8IBS5); assay: PfCDPK4 kinase inhibitors, biochemical, TCAMS library (AID 1159588; cut-off not given, nearly all actives have IC50 up to about 0.91 µM); settings: recombinant PfCDPK4, Kinase-Glo ATP depletion luminescence
[7] = target: Protein kinase 7 (PK7), Plasmodium falciparum 3D7 (PF3D7_0213400) (UniProt Q7YTF7); assay: inhibition of Plasmodium PK7 catalytic activity – biochemical, TCAMS antimalarial set, Kinase-Glo luminescence (AID 1159587; call rule not given here); settings: recombinant PfPK7, Kinase-Glo ATP depletion luminescence
F380Y = assay: BK channel mutant inhibitors and activators – cell-based, U2OS BacMam, thallium flux, beta subunits, selectivity assay, profiling panel (AID 1259406); settings: U2OS BacMam BK variants, at 30 µM;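 also: initial slope of Thallos dye fluorescence rise after thallium is added; log ratio against the mean of 0.3% DMSO vehicle wells on the same plate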
F380Y/beta1 = assay: as above; settings: U2OS BacMam BK variants, at 30 µM
F380Y/beta2Delta = assay: as above; settings: U2OS BacMam BK variants, at 30 µM
F380Y/beta4 = assay: as above; settings: U2OS BacMam BK variants, at 30 µM
[8] = target: Calcium-activated potassium channel subunit alpha-1 (Homo sapiens) + Leucine-rich repeat-containing protein 26 (Homo sapiens) (UniProt Q12791+Q2I0M4); assay: as above; settings: U2OS BacMam BK variants, F380Y/Slo1WT/gamma1, at 30 µM
R275C = assay: as above; settings: U2OS BacMam BK variants, at 30 µM
R275C/beta1 = assay: as above; settings: U2OS BacMam BK variants, at 30 µM
R275C/beta2Delta = assay: as above; settings: U2OS BacMam BK variants, at 30 µM
R275C/beta4 = assay: as above; settings: U2OS BacMam BK variants, at 30 µM
R275C/Slo1WT/beta2 = assay: as above; settings: U2OS BacMam BK variants, at 30 µM

Sequence of L-lactate dehydrogenase (Plasmodium falciparum (isolate CDC / Honduras)) (Q27743 whole entry, looked up): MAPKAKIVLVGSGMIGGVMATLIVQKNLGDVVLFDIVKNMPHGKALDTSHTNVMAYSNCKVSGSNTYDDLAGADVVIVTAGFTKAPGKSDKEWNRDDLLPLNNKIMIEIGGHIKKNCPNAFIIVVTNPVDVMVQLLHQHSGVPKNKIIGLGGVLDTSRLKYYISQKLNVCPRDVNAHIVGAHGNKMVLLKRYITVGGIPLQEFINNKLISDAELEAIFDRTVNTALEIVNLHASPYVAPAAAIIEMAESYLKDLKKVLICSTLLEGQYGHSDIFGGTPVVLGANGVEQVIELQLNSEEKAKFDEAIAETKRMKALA
Sequence of Calcium-dependent protein kinase 4 (Plasmodium falciparum (isolate 3D7)) (Q8IBS5 whole entry, looked up): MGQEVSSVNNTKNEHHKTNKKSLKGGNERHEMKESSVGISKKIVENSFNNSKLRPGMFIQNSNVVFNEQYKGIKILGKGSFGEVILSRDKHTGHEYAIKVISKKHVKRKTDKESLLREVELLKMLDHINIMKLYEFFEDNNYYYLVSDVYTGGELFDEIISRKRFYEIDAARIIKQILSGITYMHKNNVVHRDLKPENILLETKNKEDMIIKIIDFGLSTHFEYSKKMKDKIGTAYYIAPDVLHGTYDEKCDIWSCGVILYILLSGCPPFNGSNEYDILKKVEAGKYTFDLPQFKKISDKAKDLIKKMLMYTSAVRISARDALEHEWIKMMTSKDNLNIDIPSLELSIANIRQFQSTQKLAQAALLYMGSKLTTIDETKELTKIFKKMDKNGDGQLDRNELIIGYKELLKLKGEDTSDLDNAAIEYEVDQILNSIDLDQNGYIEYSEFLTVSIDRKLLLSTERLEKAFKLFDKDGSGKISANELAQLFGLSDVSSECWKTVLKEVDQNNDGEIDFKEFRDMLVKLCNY
Sequence of Calcium-activated potassium channel subunit alpha-1 (Homo sapiens) + Leucine-rich repeat-containing protein 26 (Homo sapiens) (Q2I0M4 whole entry, looked up, one chain of several): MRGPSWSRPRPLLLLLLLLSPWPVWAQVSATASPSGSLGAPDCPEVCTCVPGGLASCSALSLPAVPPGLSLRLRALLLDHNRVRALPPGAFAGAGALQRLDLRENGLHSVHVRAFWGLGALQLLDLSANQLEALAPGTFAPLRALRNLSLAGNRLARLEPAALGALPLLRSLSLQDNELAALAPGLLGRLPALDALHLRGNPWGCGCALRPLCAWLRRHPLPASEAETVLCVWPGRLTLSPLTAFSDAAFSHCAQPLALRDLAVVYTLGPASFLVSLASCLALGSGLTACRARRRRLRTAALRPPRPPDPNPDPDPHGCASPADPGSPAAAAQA
Sequence of Protein kinase 7 (PK7), Plasmodium falciparum 3D7 (PF3D7_0213400) (Q7YTF7 1-343): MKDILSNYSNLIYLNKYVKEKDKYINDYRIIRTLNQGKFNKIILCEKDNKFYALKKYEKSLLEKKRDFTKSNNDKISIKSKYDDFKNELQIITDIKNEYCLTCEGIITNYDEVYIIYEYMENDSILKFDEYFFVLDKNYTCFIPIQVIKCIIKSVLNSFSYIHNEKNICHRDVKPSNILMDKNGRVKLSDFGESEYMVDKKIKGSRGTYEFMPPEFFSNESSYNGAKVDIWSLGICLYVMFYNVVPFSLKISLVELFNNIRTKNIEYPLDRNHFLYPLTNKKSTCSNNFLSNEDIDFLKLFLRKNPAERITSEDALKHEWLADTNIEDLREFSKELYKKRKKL
Sequence of Plasmodium falciparum protein kinase 6 (PK6, PF3D7_1337100) (Q8IDW1 1-305): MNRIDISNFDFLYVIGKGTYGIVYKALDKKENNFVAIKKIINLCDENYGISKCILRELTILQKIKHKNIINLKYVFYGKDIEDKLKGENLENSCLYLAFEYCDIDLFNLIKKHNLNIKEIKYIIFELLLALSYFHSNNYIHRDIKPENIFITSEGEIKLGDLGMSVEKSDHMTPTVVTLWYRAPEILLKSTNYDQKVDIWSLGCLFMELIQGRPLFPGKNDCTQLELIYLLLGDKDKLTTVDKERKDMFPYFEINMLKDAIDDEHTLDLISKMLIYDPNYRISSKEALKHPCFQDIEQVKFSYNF

OC1CCC(Nc2ccc3ncc(-c4ccc(Cl)cc4)n3n2)CC1 (centres undefined)
inactive: inhibition [3] 0% | outcome [5] | outcome [6]
active: growth inhibition [1] 98% | inhibition [2] 57% | growth inhibition [4] 97%

Cc1cccc(Nc2nc(NCCCCN)nc3cc[nH]c(=O)c23)c1
active: growth inhibition [1] 97% | growth inhibition [4] 98%
inactive: inhibition [2] 34% | inhibition [3] 0% | outcome [5] | outcome [7]

CCn1c(-c2nonc2N)nc2c(-c3cccc(Cl)c3)ncc(OCCCNCc3cnc(C)nc3N)c21
inactive: growth inhibition [1] 48% | inhibition [2] 21% | inhibition [3] 3% | outcome [5] | outcome [7]
active: growth inhibition [4] 93%

CS(=O)(=O)Cc1ccc(Nc2nccc(N3CCCc4cc(NC(=O)Nc5cccc(C(F)(F)F)c5)ccc43)n2)cc1
inactive: inhibition [2] 46% | inhibition [3] -4% | outcome [7] | outcome [6]
active: growth inhibition [1] 99% | growth inhibition [4] 102%

CCn1c(-c2nonc2N)nc2c(-c3cccc(NC(=O)Nc4cccc(C#N)c4)c3)ncc(OCCCN)c21
inactive: inhibition [2] 37% | inhibition [3] 0% | outcome [5] | outcome [7]
active: growth inhibition [1] 80% | growth inhibition [4] 92%

NCCNC(=O)c1ccc(-c2cnc3[nH]cc(-c4ccc(C(N)=O)cc4)c3c2)cc1
active: growth inhibition [1] 98% | growth inhibition [4] 99%
inactive: inhibition [2] 2% | inhibition [3] -2% | outcome [7] | outcome [6]

CCn1c(-c2nonc2N)nc2c(-c3cccc(NC(=O)Nc4ccc(C(F)(F)F)cc4)c3)ncc(OCCCN)c21
active: growth inhibition [1] 63% | growth inhibition [4] 94%
inactive: inhibition [2] 36% | inhibition [3] 6% | outcome [5] | outcome [7]

CCn1c(-c2nonc2N)nc2c(-c3cccc(NC(=O)Nc4cccc(Cl)c4)c3)ncc(OCCCN)c21
inactive: inhibition [2] 9% | inhibition [3] -1% | outcome [5] | outcome [7]
active: growth inhibition [1] 78% | growth inhibition [4] 91%

CC(C)c1ccc(NC(=S)NC2CC3CC2C2C=CCC32)cc1 (centres undefined)
inactive: log fold change Tl+ flux (F380Y) 0.00954 | log fold change Tl+ flux (F380Y/beta1) -0.00688 | log fold change Tl+ flux (F380Y/beta2Delta) -0.0661 | log fold change Tl+ flux (R275C/Slo1WT/beta2) -0.0657
active: log fold change Tl+ flux (F380Y/beta4) -0.422 | log fold change Tl+ flux [8] -0.206 | log fold change Tl+ flux (R275C) -0.205 | log fold change Tl+ flux (R275C/beta1) -0.152 | log fold change Tl+ flux (R275C/beta2Delta) -0.109 | log fold change Tl+ flux (R275C/beta4) -0.11

Cc1c(Br)sc2sc(-c3ccnc(SCc4ccccc4)n3)c(C)c12
inactive: log fold change Tl+ flux (F380Y) -0.00256 | log fold change Tl+ flux (F380Y/beta1) -0.0227 | log fold change Tl+ flux (F380Y/beta2Delta) -0.00739 | log fold change Tl+ flux (F380Y/beta4) -0.0356 | log fold change Tl+ flux [8] 0.0451 | log fold change Tl+ flux (R275C) -0.000555 | log fold change Tl+ flux (R275C/beta1) -0.0282 | log fold change Tl+ flux (R275C/beta2Delta) 0.0157 | log fold change Tl+ flux (R275C/beta4) -0.00767 | log fold change Tl+ flux (R275C/Slo1WT/beta2) -0.00994

CNC(=O)c1ccccc1Nc1nc(Nc2ccc(CCN3CCN(C)CC3)cc2)ncc1Cl
inactive: inhibition [3] 5% | outcome [7]
active: growth inhibition [1] 98% | inhibition [2] 76% | growth inhibition [4] 97%

NS(=O)(=O)c1cccc(NC(=O)c2cccnc2Oc2ccccc2)c1
inactive: log fold change Tl+ flux (F380Y) -0.000714 | log fold change Tl+ flux (F380Y/beta1) 0.008 | log fold change Tl+ flux (F380Y/beta2Delta) 0.0103 | log fold change Tl+ flux (F380Y/beta4) -0.015 | log fold change Tl+ flux [8] -0.0607 | log fold change Tl+ flux (R275C) -0.0268 | log fold change Tl+ flux (R275C/beta1) -0.0191 | log fold change Tl+ flux (R275C/beta2Delta) 0.01 | log fold change Tl+ flux (R275C/beta4) 0.00433 | log fold change Tl+ flux (R275C/Slo1WT/beta2) -0.0182

N#Cc1cc(-c2ccccc2)oc1NC(=O)c1cccs1
inactive: log fold change Tl+ flux (F380Y) -0.0586 | log fold change Tl+ flux (F380Y/beta1) 0.0261 | log fold change Tl+ flux (F380Y/beta2Delta) 0.0131 | log fold change Tl+ flux (F380Y/beta4) 0.0109 | log fold change Tl+ flux [8] 0.0363 | log fold change Tl+ flux (R275C) 0.00241 | log fold change Tl+ flux (R275C/beta1) -0.0262 | log fold change Tl+ flux (R275C/beta2Delta) 0.0138 | log fold change Tl+ flux (R275C/beta4) -0.00555 | log fold change Tl+ flux (R275C/Slo1WT/beta2) 0.0278

CCN(CC)CCCOc1ccc(Nc2nccc(-c3c(-c4cccc(NC(=O)c5c(F)cccc5F)c4)nn4ccccc34)n2)cc1F
inactive: inhibition [3] -5% | outcome [7]
active: growth inhibition [1] 99% | inhibition [2] 86% | growth inhibition [4] 100%

O=S(=O)(CCN1CCN(Cc2ccccc2)CC1)c1ccc(F)cc1
inactive: log fold change Tl+ flux (F380Y) -0.000988 | log fold change Tl+ flux (F380Y/beta1) 0.0135 | log fold change Tl+ flux (F380Y/beta2Delta) 0.0237 | log fold change Tl+ flux (F380Y/beta4) 0.0241 | log fold change Tl+ flux [8] 0.000113 | log fold change Tl+ flux (R275C) 0.0486 | log fold change Tl+ flux (R275C/beta1) 0.0249 | log fold change Tl+ flux (R275C/beta2Delta) 0.00728 | log fold change Tl+ flux (R275C/beta4) 0.0441 | log fold change Tl+ flux (R275C/Slo1WT/beta2) -0.0289

Cc1nc(-c2ccc(S(=O)(=O)N3CCCN(c4ccc(C(F)(F)F)cn4)CC3)s2)cs1
active: log fold change Tl+ flux (F380Y/beta4) -0.105
inactive: log fold change Tl+ flux (F380Y) 0.00624 | log fold change Tl+ flux (F380Y/beta1) -0.00592 | log fold change Tl+ flux (F380Y/beta2Delta) -0.0273 | log fold change Tl+ flux [8] 0.00148 | log fold change Tl+ flux (R275C) -0.0736 | log fold change Tl+ flux (R275C/beta1) -0.0131 | log fold change Tl+ flux (R275C/beta2Delta) -0.0332 | log fold change Tl+ flux (R275C/beta4) -0.00508 | log fold change Tl+ flux (R275C/Slo1WT/beta2) 0.0123

Cc1ccc(Nc2ccnc(Nc3ccc4c(c3)CS(=O)(=O)C4)n2)cc1O
active: growth inhibition [1] 76% | inhibition [2] 82% | growth inhibition [4] 102%
inactive: inhibition [3] 5% | outcome [7] | outcome [6]

Cc1c(C)c(C)c(C(=O)c2ccccc2C(=O)NN)c(C)c1C
active: log fold change Tl+ flux (R275C/beta1) 0.144 | log fold change Tl+ flux (R275C/beta4) 0.0879
inactive: log fold change Tl+ flux (F380Y) 0.0326 | log fold change Tl+ flux (F380Y/beta1) 0.0715 | log fold change Tl+ flux (F380Y/beta2Delta) 0.00841 | log fold change Tl+ flux (F380Y/beta4) 0.0586 | log fold change Tl+ flux [8] 0.0596 | log fold change Tl+ flux (R275C) 0.02 | log fold change Tl+ flux (R275C/beta2Delta) 0.0153 | log fold change Tl+ flux (R275C/Slo1WT/beta2) 0.00811
